# In the library only some 14% were active in any assay of this set; here they are far more common.
# AID923: qHTS Assay for Allosteric/Competitive Inhibitors of Caspase-1: Spectroscopic Profiling in AFC Spectral Region | compound fluorescence, AFC spectral region (405/520 nm) | Potency, µM (highest dose often 57.5 µM), for inactives: top-dose fluorescence increase, hits mostly activators | 75,000 compounds, 1.1% hits; further: potency means the concentration at half of the fitted maximal effect; 0% is about no effect
#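 Compound autofluorescence profiled at 405 nm ex/520 nm em during kinetic caspase 1 run (50 nM enzyme, 5 uM Ac-WEHD-AFC, HEPES pH 7.5, 10 mM DTT). Titration up to 57 uM; baseline from regression intercept, normalized to AFC standard curve.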
# CRE-bla Fsk: alters forskolin-stimulated CRE reporter signaling in CHO cells | 71,000 compounds, 2.5% hits | CHO CRE-bla reporter (cAMP response element driving beta-lactamase), forskolin EC10, beta-lactamase ratio | AID 662 | Potency, µM (top dose mostly 38.2 µM), for the others: at the highest dose activity change, negative = inhibition, actives largely listed as activators; active means well fitted activation curve with a large enough effect in the signal ratio, with a control signal flat, not every such curve was filed as active; inconclusive means small, poorly fitted or top-dose-only effect, or effect the other way, or a change in a side signal; the % refers to the signal ratio; further: potency means the concentration at half of the fitted maximal effect; % of control where 0% means no effect
#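 Modulation of forskolin signalling: compounds in titration series added with EC10 NKH 477 to CHO cells carrying a CRE-driven beta-lactamase reporter, 3 h, 37C. CCF4 FRET ratio (460/530 nm, ex 405 nm) gives %activity and AC50.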
# A350 fluor: compounds fluorescent in Alexa 350 spectral region; max dye-equivalent concentration, M; 59,000 compounds, 11% hits; Compound autofluorescence, 340/450 nm, Alexa 350 dye-equivalents; hits give high values; AID 590; in the data active means max dye-equivalent concentration above about 10 nM; inconclusive means mostly about 1.1 nM to 9.6 nM
# 4-MU autofl: compound fluoresces in the 4-MU spectral region. AID 589. 59,000 compounds, 11% hits. max dye-equivalent concentration, M. compound autofluorescence, 340/450 nm, 4-MU equivalents; hits give high values; in the data active means max dye-equivalent concentration above about 10 nM; inconclusive means mostly about 1.1 nM to 9.6 nM
#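 Compounds in 100 mM Tris, pH 8.0, incubated 15 min at room temperature, then fluorescence read at 340 nm excitation/450 nm emission. Signal converted to 4-MU dye-equivalent concentration using an on-plate six-point 4-MU standard curve.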
# HSD17B inh: inhibitors of human HSD17B10 dehydrogenase | Q99714 | recombinant HSD17B10, NADH fluorescence kinetic | Potency, µM (series often up to 57.1 µM), for inactives: at the highest dose activity change, negative = inhibition, most hits filed as inhibitors | 75,000 compounds, 7.6% hits | AID 893;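 further: the protocol describes HADH2 (HSD17B10) and not the HSD17B4 of the title; potency means the concentration at half of the fitted maximal effect; on the % scale 0 is the no-effect control and ±100 the full control effect; nearly all actives have a fitted effect of over 70% in size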
#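 Activity followed as NADH fluorescence increase (ex 360, em 450 nm) every 30 seconds for 4 min, using final 90 uM beta-hydroxybutyryl CoA and 1 mM NAD+. Recombinant His-tagged enzyme, 20 nM, pH 9.0 Tris buffer, 15 min compound preincubation.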
# HADH2 inhib: blocks human hydroxyacyl-CoA dehydrogenase type II | recombinant HADH2, NADH fluorescence, beta-hydroxybutyryl-CoA | Potency, µM (series often up to 57.1 µM), for the others: top-dose activity change, negative = inhibition, hits mostly inhibitors | 73,000 compounds, 3.4% hits | AID 886; further: potency means the concentration at half of the fitted maximal effect; on the % scale 0 is the no-effect control and ±100 the full control effect; nearly all actives have a fitted effect of over 60% in size
# Target sequence (Q99714 whole entry, looked up, one chain of several): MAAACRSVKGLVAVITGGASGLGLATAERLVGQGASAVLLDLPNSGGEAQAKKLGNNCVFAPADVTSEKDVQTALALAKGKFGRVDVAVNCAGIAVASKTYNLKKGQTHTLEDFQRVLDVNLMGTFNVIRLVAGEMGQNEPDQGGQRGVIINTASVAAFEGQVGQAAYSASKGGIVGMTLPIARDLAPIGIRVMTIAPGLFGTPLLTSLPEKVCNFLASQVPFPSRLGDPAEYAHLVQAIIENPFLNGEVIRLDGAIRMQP
#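 NADH fluorescence (ex 360/em 450 nm) read every 30 s for 4 min; activity taken as last-minus-first time point difference. Enzyme 20 nM, NAD+ 1 mM, beta-hydroxybutyryl-CoA 90 uM, pH 9.0 Tris buffer.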
# Numbers without * were called inactive; i = inactive; ? = inconclusive; / = no result shown; [ ] = dose if it differs, or a comment. Unless noted, the call rests on the fitted dose curve; in most records, active means well fitted curve in the direction sought with a large enough effect; inconclusive means small, poorly fitted or top-dose-only effect, or another doubt; inactive means no such curve, though single readings can be large; an effect the other way counts as inactive or inconclusive.
SMILES,AID923,CRE-bla Fsk,A350 fluor,4-MU autofl,HSD17B inh,HADH2 inhib
Cc1ccc(C2CC(=O)c3cnc(N4CC(C)CC(C)C4)nc3C2)cc1 (stereo not given),-1%,-11%,?,i,5%,-4%
COc1ccc2[nH]cc(CCNc3ccnc(-c4ccccc4C)n3)c2c1,5%,1%,i,i,-5%,1%
CC(=O)Nc1cc2nn(-c3ccccc3)nc2cc1Cl,0%,4%,5e-08M*,6e-08M*,13µM*,169%
CCOC(=O)c1c(NC(=O)c2nn(CC)cc2Br)c(C#N)nn1-c1ccccc1,-2%,7.9µM*,i,i,-29%,-1%
Cc1cc(Oc2ccccc2)nc(-c2ccccc2)n1,5%,?,/,/,2%,-4%[11.4 µM]
COCc1cc(=O)n2[nH]c(C)cc2n1,-3%,?,i,i,25µM*,25µM*
CCOC(=O)N1CCN(C(=O)Nc2ccc3oc(C)nc3c2)CC1,-1%,-6%,i,i,16%,7%
COc1ccc(C(=O)N2CCC[C@@]3(CCN(Cc4ccc(C#N)cc4)C3)C2)cc1,4%,-1%,i,i,4%,6%
Nc1cccc(B(O)O)c1,1%,/,/,/,-2%,-3%
Cc1cc(=O)oc2cc(OCC(=O)OCc3nnc(-c4ccccc4)o3)ccc12,0%,1%,1.7e-08M*,1.7e-08M*,25µM*,?
Cc1cccc(-n2ncc3c(NCc4ccccn4)ncnc32)c1,1%,?,?,i,20µM*,27%
CC1(C)Cc2c(c(N3CCCC3)nc3sc4c(N5CCN(CCO)CC5)ncnc4c23)CO1,0%,-2%,i,i,5%,-11%
O=C(O)c1nc(-c2ccccc2)[nH]c1C(=O)O,13%[11.5 µM],-9%[7.6 µM],i,i,-7%[11.4 µM],-16%[11.4 µM]
O=C(c1ccncc1)N1CCC2(CCN(Cc3ccncc3)CC2)CC1,0%,1%,i,i,-6%,-1%
Cc1[nH]nc(N=CC2=C(O)CC(C)(C)CC2=O)c1-c1ccccc1,2%,-9%,1.4e-08M*,1.2e-08M*,-17%,1%
CC(=O)c1cccc(-n2c(CCC(=O)O)ccc2-c2cccs2)c1,-2%,16%,i,i,-95%,16µM*
COc1ccc2[nH]c(=O)c(CN(Cc3cccnc3)C(=O)Nc3ccccc3)cc2c1,0%,14%,9.7e-08M*,9.8e-08M*,?,?
COc1ccc2[nH]c(=O)c3c(c2c1)OC(C)(C)C=C3,8%,?,2.1e-07M*,2.3e-07M*,25µM*,28%
CCOc1ccc2[nH]c(=O)c(CN(Cc3cccnc3)C(=O)Nc3ccccc3OC)cc2c1,-2%,?,1e-07M*,7.5e-08M*,?,-1%
CO[C@H]1COC(=O)[C@H]2CCCN2C(=O)[C@@H](C)COC(=O)C/C=C\[C@@H]1C,2%[11.5 µM],/,/,/,3%[11.4 µM],6%[11.4 µM]
Cc1cccc(-n2ncc3c(NCc4ccco4)ncnc32)c1,/,/,i,i,/,/
COc1cc(C(=O)N2CCN(c3cccc(C)c3C)CC2)cc(OC)c1OC,2%,10µM*,/,/,3%,-5%
NC(=O)c1sc2nc(N3CCCCC3)c3c(c2c1N)CCCC3,3%,1.3µM*,/,/,25µM*,?
COCc1cc(=O)n2[nH]c(-c3cccc(Br)c3)cc2n1,10%,1%,/,/,-13%,315%
Clc1ccc(CSc2ncnc3c2ncn3[C@@H]2CCCCO2)cc1,-3%[11.5 µM],21%[7.6 µM],i,i,2%[11.4 µM],-8%[11.4 µM]
SMILES,AID923,CRE-bla Fsk,A350 fluor,4-MU autofl,HSD17B inh,HADH2 inhib
CO[C@@H]1COC(=O)[C@@H](CCSC)NC(=O)C/C=C\[C@@H](C)COC(=O)[C@H](C)NC(=O)C/C=C\[C@H]1C,0%[11.5 µM],/,/,/,1%[11.4 µM],-2%[11.4 µM]
COC(=O)N1CCC[C@@]2(CCN(Cc3cc(C(F)(F)F)cc(C(F)(F)F)c3)C2)C1,0%,-6%,i,i,5%,-8%
CCCCCn1c(N(C)Cc2ccccc2)nc2c1c(=O)[nH]c(=O)n2C,-2%,10µM*,/,/,4%,7%
N#CCCCCn1c(-c2cncs2)nc2ccccc21,-2%,?,?,i,25µM*,-10%
CCOC(=O)c1sc2nc(N3CCCC3)c3c(c2c1N)CC(C)(C)OC3,2%,?,6.1e-08M*,5.9e-08M*,13µM*,?
CC(=O)Nc1ccc(C(=O)OCCC(C)C)cc1,0%,?,/,/,32µM*,9%[11.4 µM]
CCOC(=O)c1sc2nc(N3CCOCC3)c3c(c2c1N)CCCC3,3%,?,6e-07M*,8e-07M*,3.2µM*,3.2µM*
CC[C@]1(c2ccccc2)NC(=O)N(C)C1=O,2%[25.7 µM],-1%[17.1 µM],i,i,-2%[25.6 µM],-3%[25.6 µM]
C=CCn1c(COc2cccc3cccnc23)nnc1SCC(=O)O,0%,-10%,i,i,-12%,-1%
Nc1nc(O)c2ncn([C@H]3CC[C@@H](CO)O3)c2n1,0%,/,/,/,-2%,/
COC(=O)c1ccc(C(NC(=O)OCc2ccccc2)/C(=C/[C@@H](C)C(=O)NCc2nc3ccccc3n2C)c2cccnc2)cc1 (stereo not given in full),-1%,-10%,/,/,-13%,-3%
Cc1ccc(S(=O)(=O)NCc2cccc([N+](=O)[O-])c2)cc1,0%[11.5 µM],3%[7.6 µM],i,i,3%[11.4 µM],1%[11.4 µM]
CCN(CC)CC#CCOC(=O)[C@@](O)(c1ccccc1)C1CCCCC1,-4%[25.7 µM],0%[17.1 µM],i,i,-9%[25.6 µM],6%[25.6 µM]
COC(=O)[C@@]1(Cc2ccc(F)cc2)[C@H]2c3cc(C(=O)N(C)C)n(CCc4ccc(O)c(O)c4)c3C[C@H]2CN1C(=O)c1ccccc1,-2%,?,/,/,32µM*,16µM*
Cc1ccc2[nH]c(=O)c(C(c3nnnn3CC3CCCO3)N3CCOCC3)cc2c1 (stereo not given),1%,-2%,6e-08M*,6.4e-08M*,-7%,?
CCOC(=O)C1CCN(C(C(=O)NC2CCCCC2)c2ccc(OC)cc2)CC1 (stereo not given),-1%,-3%,i,i,14%,8%
Cc1ccc(CN2CCN(Cc3ccc(C)o3)[C@@H](C)C2)o1,0%[11.5 µM],5%[7.6 µM],i,i,6%[11.4 µM],4%[11.4 µM]
Cc1cnc(CNc2cc(-c3ccccc3C(F)(F)F)ncn2)cn1,1%,8%,?,?,-1%,-5%
CCOC(=O)c1nn(-c2ccccc2)c(C#N)c1NC(=O)c1nn(CC)cc1Br,-2%,1.6µM*,i,i,25µM*,5%
CC1(C)[C@@H](OC(=O)CCC(=O)O)CC[C@@]2(C)[C@H]1CC[C@@]1(C)[C@H]2C(=O)C=C2[C@H]3C[C@](C)(C(=O)O)CC[C@]3(C)CC[C@@]21C,0%[25.7 µM],10%[17.1 µM],i,i,-21%[25.6 µM],5%[25.6 µM]
O=C(Nc1cccc(F)c1)N1CCC2(CC1)CCN(C(=O)c1cnccn1)CC2,2%,-2%,i,i,1%,-6%

# Screens (PubChem BioAssay)
